Source: PubChem BioAssay (EPA / NIEHS)
Where “and” joins values, the source holds several entries; their conditions need not be identical. Equal entries are not always repeated. A structure can be active in one record and inactive in another. Calls of active or inactive are those of the source. The calls were made as follows: active = hit-call score of the fitted dose curve at least 0.9, where 1 is the maximum; inactive = score below 0.9.

Molecular target: Hepatocyte nuclear factor 6 (Homo sapiens) (UniProt Q9UBC0)
Assay: ATG_HNF6_CIS: Attagene CIS-FACTORIAL HepG2 Assay for human Hepatocyte Nuclear Factor 6 (HNF6) (AID 2282952)
Details: HepG2 Attagene cis-factorial HNF6 reporter transcription; actives raise or lower the signal
Procedure, shortened: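 First, HepG2 cells were transfected with the multiplexed cis reporter library and dosed with chemical for 24 h. Next, RNA was reverse-transcribed, PCR-amplified and fluorescently labelled. Finally, HpaI-digested fragments were read by capillary electrophoresis.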

Sequence of Hepatocyte nuclear factor 6 (Homo sapiens) (Q9UBC0 whole entry, looked up): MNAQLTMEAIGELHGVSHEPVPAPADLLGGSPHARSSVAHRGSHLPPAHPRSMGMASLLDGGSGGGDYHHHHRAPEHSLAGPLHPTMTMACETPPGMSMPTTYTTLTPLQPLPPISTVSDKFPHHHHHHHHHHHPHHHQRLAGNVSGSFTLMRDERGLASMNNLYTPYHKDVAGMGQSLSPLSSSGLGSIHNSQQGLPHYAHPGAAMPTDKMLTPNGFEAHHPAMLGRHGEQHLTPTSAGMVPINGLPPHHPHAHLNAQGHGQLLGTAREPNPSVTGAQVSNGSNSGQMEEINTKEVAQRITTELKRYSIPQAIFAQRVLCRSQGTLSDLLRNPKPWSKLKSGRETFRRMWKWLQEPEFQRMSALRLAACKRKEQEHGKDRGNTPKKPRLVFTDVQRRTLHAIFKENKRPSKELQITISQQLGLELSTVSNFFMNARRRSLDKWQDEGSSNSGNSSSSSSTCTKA

SMILES | outcome | AC50
C=C(C)C(=O)OCCC(F)(F)C(F)(F)C(F)(F)C(F)(F)C(F)(C(F)(F)F)C(F)(F)F | inactive | –
CCCCCCCCCCCCCCCC[N+](C)(C)Cc1ccccc1 | inactive | –
CC(C)(C)C(=O)CC(=O)C(F)(F)C(F)(F)C(F)(F)F | inactive | –
C(=C(c1ccccc1)c1ccccc1)c1ccccc1 | inactive | –
CCCCNc1ccccc1 | inactive | –
O=C(O)C(F)(F)C(F)(F)C(F)(F)F | inactive | –
FC(F)(F)C(F)(F)C(F)(F)N(C(F)(F)C(F)(F)C(F)(F)F)C(F)(F)C(F)(F)C(F)(F)F | inactive | –
O=S(=O)(OCC(F)F)C(F)(F)F | inactive | –
COC(OC(C)=O)c1ccccc1 (stereo not given) | inactive | –
FC(F)(Br)C(F)(F)C(F)(F)C(F)(F)C(F)(F)C(F)(F)Br | inactive | –
O=C(O)C(F)(OC(F)(F)C(F)(OC(F)(F)C(F)(F)C(F)(F)F)C(F)(F)F)C(F)(F)F (stereo not given) | inactive | –
O=C(O)C(F)(F)C(F)(F)C(F)(F)C(F)(F)C(F)(F)C(F)(F)C(F)(F)C(F)(F)C(F)(F)C(F)(F)C(F)(F)C(F)(F)C(F)(F)F | inactive | –
O=C(O)C(F)(F)C(F)(F)C(F)(F)C(F)(F)C(F)(F)C(F)(F)C(F)(F)C(F)(F)C(F)(F)C(F)F | inactive | –
O=C(O)C(F)(F)C(F)(F)C(F)F | inactive | –
CCCCCCOC(=O)c1ccccc1O | inactive | –
NC(=O)C(F)(F)C(F)(F)C(F)(F)C(F)(F)F | inactive | –
FC(F)(F)C(F)(F)C(F)(F)C(F)(F)C(F)(F)C(F)(F)CC1CO1 (stereo not given) | inactive | –

SMILES | outcome | AC50
FC1CC(F)(F)C(F)(F)C1(F)F (stereo not given) | inactive | –
CCCCOc1ccc(N)cc1 | inactive | –
O=C(O)C(F)(F)C(F)(F)C(F)(F)C(F)(F)C(F)(F)C(F)(F)C(F)(F)C(F)(F)Cl | inactive | –
CC(Cc1ccc(O)c(O)c1)C(C)Cc1ccc(O)c(O)c1 (stereo not given) | inactive | –
FC(F)(F)C(F)(F)C(F)(F)C(F)(F)C(F)(F)C(F)(F)C(F)(F)I | inactive | –
CCCCOCCOCCOC(=O)CCCCC(=O)OCCOCCOCCCC | inactive | –
OCCCC(F)(F)C(F)(F)C(F)(F)C(F)(F)C(F)(F)C(F)(F)C(F)(F)F | inactive | 83 µM (active)
CNC(=S)NC | inactive | –
[Co] | inactive | –
C=CC(F)(F)C(F)(F)C(F)(F)C(F)(F)C(F)(F)C(F)(F)C(F)(F)C(F)(F)C=C | inactive | –
CCC(=O)OCCc1ccccc1 | inactive | –
CC/C=C\CCOC(=O)c1ccccc1 | inactive | –
O=C(C=Cc1ccccc1)OCC=Cc1ccccc1 | inactive | –
CCCCCCCOC(=O)c1ccccc1C(=O)OCCCCCCC | inactive | –
OCCCC(F)(F)C(F)(F)C(F)(F)F | inactive | –
CCCCCCC(C)OC(=O)CCCCC(=O)OC(C)CCCCCC (stereo not given) | inactive | –
OCC(F)(F)C(F)(F)C(F)(F)F | inactive | –

Molecular target: Heat shock factor protein 1 (Homo sapiens) (UniProt Q00613)
Assay: ATG_HSE_CIS: Attagene CIS-FACTORIAL HepG2 Assay for human Heat Shock Transcription Factor 1 (HSE) (AID 2282953)
Details: HepG2 HSE cis-reporter, Attagene RNA transcription; actives raise or lower the signal
Procedure, shortened: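 Endogenous transcription factor activity captured via cis-promoter reporter units transfected into HepG2; treatment lasted 24 h. Fluorescence intensity of reporter fragments analysed with bidirectional curve fitting, DMSO baseline.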

Sequence of Heat shock factor protein 1 (Homo sapiens) (Q00613 whole entry, looked up): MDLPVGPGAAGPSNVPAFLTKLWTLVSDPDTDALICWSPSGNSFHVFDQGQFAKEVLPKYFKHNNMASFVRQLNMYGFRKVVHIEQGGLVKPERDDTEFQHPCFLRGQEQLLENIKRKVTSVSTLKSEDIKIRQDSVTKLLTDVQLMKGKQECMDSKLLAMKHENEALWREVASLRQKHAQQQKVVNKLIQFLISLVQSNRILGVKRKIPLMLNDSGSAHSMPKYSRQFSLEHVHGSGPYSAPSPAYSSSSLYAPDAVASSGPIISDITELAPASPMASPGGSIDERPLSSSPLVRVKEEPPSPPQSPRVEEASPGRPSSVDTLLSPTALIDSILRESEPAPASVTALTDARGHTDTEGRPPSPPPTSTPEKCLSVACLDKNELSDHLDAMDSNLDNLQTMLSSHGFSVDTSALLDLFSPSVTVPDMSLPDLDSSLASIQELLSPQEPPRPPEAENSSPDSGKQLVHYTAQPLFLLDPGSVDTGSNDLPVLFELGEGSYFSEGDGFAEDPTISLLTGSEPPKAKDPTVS

SMILES | outcome | AC50
C=C(C)C(=O)OCCC(F)(F)C(F)(F)C(F)(F)C(F)(F)C(F)(C(F)(F)F)C(F)(F)F | inactive | –
CCCCCCCCCCCCCCCC[N+](C)(C)Cc1ccccc1 | – | 24.5 µM (active)
CC(C)(C)C(=O)CC(=O)C(F)(F)C(F)(F)C(F)(F)F | inactive | –
C(=C(c1ccccc1)c1ccccc1)c1ccccc1 | inactive | –
CCCCNc1ccccc1 | inactive | –
O=C(O)C(F)(F)C(F)(F)C(F)(F)F | inactive | –
FC(F)(F)C(F)(F)C(F)(F)N(C(F)(F)C(F)(F)C(F)(F)F)C(F)(F)C(F)(F)C(F)(F)F | inactive | –
O=S(=O)(OCC(F)F)C(F)(F)F | inactive | –
COC(OC(C)=O)c1ccccc1 (stereo not given) | inactive | –
FC(F)(Br)C(F)(F)C(F)(F)C(F)(F)C(F)(F)C(F)(F)Br | inactive | –
O=C(O)C(F)(OC(F)(F)C(F)(OC(F)(F)C(F)(F)C(F)(F)F)C(F)(F)F)C(F)(F)F (stereo not given) | inactive | –
O=C(O)C(F)(F)C(F)(F)C(F)(F)C(F)(F)C(F)(F)C(F)(F)C(F)(F)C(F)(F)C(F)(F)C(F)(F)C(F)(F)C(F)(F)C(F)(F)F | inactive | –
O=C(O)C(F)(F)C(F)(F)C(F)(F)C(F)(F)C(F)(F)C(F)(F)C(F)(F)C(F)(F)C(F)(F)C(F)F | inactive | –
O=C(O)C(F)(F)C(F)(F)C(F)F | inactive | –
CCCCCCOC(=O)c1ccccc1O | inactive | –
NC(=O)C(F)(F)C(F)(F)C(F)(F)C(F)(F)F | inactive | –
FC(F)(F)C(F)(F)C(F)(F)C(F)(F)C(F)(F)C(F)(F)CC1CO1 (stereo not given) | inactive | –

SMILES | outcome | AC50
FC1CC(F)(F)C(F)(F)C1(F)F (stereo not given) | inactive | –
CCCCOc1ccc(N)cc1 | inactive | –
O=C(O)C(F)(F)C(F)(F)C(F)(F)C(F)(F)C(F)(F)C(F)(F)C(F)(F)C(F)(F)Cl | – | 75.8 µM (active) and 82.1 µM (active)
CC(Cc1ccc(O)c(O)c1)C(C)Cc1ccc(O)c(O)c1 (stereo not given) | – | 57.7 µM (active)
FC(F)(F)C(F)(F)C(F)(F)C(F)(F)C(F)(F)C(F)(F)C(F)(F)I | inactive | –
CCCCOCCOCCOC(=O)CCCCC(=O)OCCOCCOCCCC | inactive | –
OCCCC(F)(F)C(F)(F)C(F)(F)C(F)(F)C(F)(F)C(F)(F)C(F)(F)F | inactive | 95.1 µM (active)
CNC(=S)NC | inactive | –
[Co] | inactive | –
C=CC(F)(F)C(F)(F)C(F)(F)C(F)(F)C(F)(F)C(F)(F)C(F)(F)C(F)(F)C=C | inactive | –
CCC(=O)OCCc1ccccc1 | inactive | –
CC/C=C\CCOC(=O)c1ccccc1 | inactive | –
O=C(C=Cc1ccccc1)OCC=Cc1ccccc1 | inactive | –
CCCCCCCOC(=O)c1ccccc1C(=O)OCCCCCCC | inactive | –
OCCCC(F)(F)C(F)(F)C(F)(F)F | inactive | –
CCCCCCC(C)OC(=O)CCCCC(=O)OC(C)CCCCCC (stereo not given) | inactive | –
OCC(F)(F)C(F)(F)C(F)(F)F | inactive | –
